From the supplement of paper PMC10849652
Of roughly 8,800 targets only a part is listed; those with a hit were picked by preference. About 0.5% of all pairs of compound and target were hits.

Key:
Assay in all cases: log2 fold change, soluble protein after heating vs DMSO (PISA); higher = thermal stabilisation; K562 lysate, 10 uM; active = over 0.2 and 3.5 SD of the protein, either way, in both replicates (recomputed)
alvocidib = compound: CN1CC[C@H](c2c(O)cc(O)c3c(=O)cc(-c4ccccc4Cl)oc23)[C@H](O)C1 [alvocidib]
Method in brief: (§1)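 Values give the log-two fold change in thermal stability against solvent controls, from duplicates. Crude K562 extract at 1 mg/mL protein, made by dounce homogenisation in PBS pH 7.4 with 1 mM MgCl2, was treated with 10 μM compound for 30 min. After 3 min heating across 48°C-58°C, aliquots were pooled, adjusted to 0.5% NP-40 at 4°C and centrifuged at 21,000xg for 90 min. The supernatant was measured by TMTpro 16plex LC-MS/MS with channel sums equalised.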

Tubastatin A = compound: CN1CCc2c(c3ccccc3n2Cc2ccc(C(=O)NO)cc2)C1 [Tubastatin A]
Method in brief: as §1

[1] = compound: CNC(=O)C1=CC=CC=C1NC2=NC(=NC=C2Cl)NC3=C(C=C(C=C3)N4CCOCC4)OC
Method in brief: as §1

defactinib = compound: CNC(=O)c1ccc(Nc2ncc(C(F)(F)F)c(NCc3nccnc3N(C)S(C)(=O)=O)n2)cc1 [defactinib]
Method in brief: as §1

[2] = compound: CNc1nc(-c2ccc3c(N)n[nH]c3c2)cc(N2C[C@@H](C(=O)NC3CCCCC3)CC[C@H]2C)n1
Method in brief: as §1

encorafenib = compound: COC(=O)N[C@@H](C)CNc1nccc(-c2cn(C(C)C)nc2-c2cc(Cl)cc(NS(C)(=O)=O)c2F)n1 [encorafenib]
Method in brief: as §1

[3] = compound: COC(=O)[C@H](CCSC)NC(=O)C1=C(C=C(C=C1)NC[C@H](CS)N)C2=CC=CC=C2
Method in brief: as §1

alisertib = compound: COc1cc(Nc2ncc3c(n2)-c2ccc(Cl)cc2C(c2c(F)cccc2OC)=NC3)ccc1C(=O)O [alisertib]
Method in brief: as §1

[4] = compound: COc1cc2nc(-c3cc(F)ccc3O)nc(N[C@@H]3CNC[C@H]3C(C)(C)O)c2cc1OC
Method in brief: as §1

gefitinib = compound: COc1cc2ncnc(Nc3ccc(F)c(Cl)c3)c2cc1OCCCN1CCOCC1 [gefitinib]
Method in brief: as §1

Measured: log2 fold change

RPL37A (UniProt P61513)
inactive: alvocidib 0.159 | Tubastatin A 0.024 | [1] 0.022 | defactinib -0.045 | [2] 0.161 | encorafenib 0.004 | [3] 0.021 | alisertib -0.006 | [4] 0.004 | gefitinib -0.064

RNF40 (UniProt O75150)
inactive: alvocidib -0.003 | Tubastatin A -0.102 | [1] 0.023 | defactinib 0.022 | [2] -0.006 | encorafenib 0.015 | [3] 0.079 | alisertib -0.002 | [4] 0 | gefitinib 0.013

RTTN (UniProt Q86VV8)
inactive: alvocidib 0.088 | Tubastatin A -0.242 | [1] 0.082 | defactinib 0.401 | [2] 0.018 | encorafenib 0.069 | [3] -0.085 | alisertib -0.002 | [4] -0.301 | gefitinib 0.049

RFWD3 (UniProt Q6PCD5)
Chain of UniProt Q6PCD5 (Q6PCD5 whole entry, looked up): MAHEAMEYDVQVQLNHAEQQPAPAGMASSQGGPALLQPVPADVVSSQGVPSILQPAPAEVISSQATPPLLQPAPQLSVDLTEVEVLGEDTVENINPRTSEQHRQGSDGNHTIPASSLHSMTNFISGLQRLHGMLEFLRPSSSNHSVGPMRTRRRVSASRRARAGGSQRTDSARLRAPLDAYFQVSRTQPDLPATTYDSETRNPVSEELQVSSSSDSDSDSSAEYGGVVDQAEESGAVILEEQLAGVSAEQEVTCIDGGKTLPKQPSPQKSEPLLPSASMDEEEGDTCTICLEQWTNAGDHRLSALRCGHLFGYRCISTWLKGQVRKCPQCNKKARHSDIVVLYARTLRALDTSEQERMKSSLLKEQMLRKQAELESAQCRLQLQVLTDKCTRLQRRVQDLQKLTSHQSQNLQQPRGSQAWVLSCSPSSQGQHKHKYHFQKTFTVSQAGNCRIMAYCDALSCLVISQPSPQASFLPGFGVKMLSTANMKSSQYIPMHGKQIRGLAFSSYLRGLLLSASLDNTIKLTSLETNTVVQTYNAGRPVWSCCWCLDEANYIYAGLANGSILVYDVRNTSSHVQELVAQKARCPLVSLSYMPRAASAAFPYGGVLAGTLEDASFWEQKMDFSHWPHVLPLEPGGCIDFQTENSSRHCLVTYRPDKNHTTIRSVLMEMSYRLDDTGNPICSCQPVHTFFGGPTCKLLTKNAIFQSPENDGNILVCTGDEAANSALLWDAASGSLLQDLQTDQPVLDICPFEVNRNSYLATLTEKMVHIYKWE
inactive: alvocidib -0.057 | Tubastatin A 0.065 | [1] 0.051 | defactinib 0.082 | [2] -0.057 | encorafenib 0.1 | [3] -0.052 | alisertib 0.114 | gefitinib -0.057

RIPK1 (UniProt Q13546)
inactive: alvocidib 0.001 | Tubastatin A -0.108 | [1] 0.044 | defactinib 0.065 | [2] 0.035 | encorafenib -0.017 | [3] 0.025 | alisertib -0.025 | [4] -0.016 | gefitinib 0.042

RNF213, A0A0A0MTC1
inactive: alvocidib -0.003 | Tubastatin A -0.081 | [1] 0.023 | defactinib -0.02 | [2] -0.04 | encorafenib 0.054 | [3] -0.061 | alisertib 0.013 | [4] 0.012 | gefitinib -0.012

RECQL4 (UniProt O94761)
inactive: alvocidib 0.042 | Tubastatin A -0.045 | [1] 0.104 | defactinib 0.049 | [2] -0.02 | encorafenib 0.023 | [3] 0.056 | alisertib 0.028 | gefitinib 0.065

RAF1 isoform 2 (UniProt P04049)
active: encorafenib 1.06
inactive: alvocidib 0.048 | Tubastatin A -0.022 | [1] 0.019 | defactinib -0.097 | [2] -0.001 | [3] 0.048 | alisertib -0.007 | [4] 0.052 | gefitinib 0.022

RPS9 (UniProt P46781)
inactive: alvocidib 0.053 | Tubastatin A 0.006 | [1] -0.036 | defactinib -0.064 | [2] 0.006 | encorafenib -0.022 | [3] 0.065 | alisertib 0.004 | [4] -0.003 | gefitinib -0.033

SERPINI1 (UniProt Q99574)
Chain of UniProt Q99574 (Q99574 whole entry, looked up): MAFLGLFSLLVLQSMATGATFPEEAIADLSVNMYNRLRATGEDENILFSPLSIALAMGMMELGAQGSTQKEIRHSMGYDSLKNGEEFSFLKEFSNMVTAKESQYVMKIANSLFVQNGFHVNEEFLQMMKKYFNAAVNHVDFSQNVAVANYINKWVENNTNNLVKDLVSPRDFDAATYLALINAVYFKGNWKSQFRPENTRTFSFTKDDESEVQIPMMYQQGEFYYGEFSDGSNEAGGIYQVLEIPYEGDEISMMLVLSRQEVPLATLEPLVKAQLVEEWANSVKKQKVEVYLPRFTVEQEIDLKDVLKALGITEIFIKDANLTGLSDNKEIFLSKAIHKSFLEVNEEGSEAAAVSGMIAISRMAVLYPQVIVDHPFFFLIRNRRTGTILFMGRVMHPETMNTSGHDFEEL
inactive: alvocidib -0.031 | Tubastatin A 0.015 | [1] -0.001 | defactinib 0.019 | [2] -0.042 | encorafenib 0.02 | [3] -0.074 | alisertib -0.064 | [4] 0.013 | gefitinib 0.048

RBSN (UniProt Q9H1K0)
inactive: alvocidib -0.031 | Tubastatin A 0.005 | [1] -0.047 | defactinib 0.015 | [2] -0.014 | encorafenib 0.089 | [3] -0.048 | alisertib 0.019 | [4] 0.015 | gefitinib 0.059

RFC5 (UniProt P40937)
Chain of UniProt P40937 (P40937 whole entry, looked up): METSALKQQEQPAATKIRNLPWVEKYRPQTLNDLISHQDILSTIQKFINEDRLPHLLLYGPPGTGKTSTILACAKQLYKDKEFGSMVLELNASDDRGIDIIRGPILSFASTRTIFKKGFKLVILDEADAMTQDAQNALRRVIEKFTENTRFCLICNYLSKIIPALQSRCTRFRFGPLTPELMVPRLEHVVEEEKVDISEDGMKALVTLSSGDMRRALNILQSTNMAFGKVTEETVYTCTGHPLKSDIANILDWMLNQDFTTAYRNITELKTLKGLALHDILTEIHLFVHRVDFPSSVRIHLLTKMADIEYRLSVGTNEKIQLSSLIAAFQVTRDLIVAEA
inactive: alvocidib 0.004 | Tubastatin A -0.203 | [1] 0.003 | defactinib 0.008 | [2] -0.004 | encorafenib 0.051 | [3] 0.148 | alisertib -0.006 | [4] -0.003 | gefitinib 0

SERINC3 (UniProt Q13530)
inactive: alvocidib -0.074 | Tubastatin A -0.008 | [1] 0.057 | defactinib -0.091 | [2] 0.065 | encorafenib 0.023 | [3] -0.109 | alisertib -0.047 | [4] 0.055 | gefitinib 0.014

RAD17 (UniProt O75943)
Chain of UniProt O75943 (O75943 whole entry, looked up): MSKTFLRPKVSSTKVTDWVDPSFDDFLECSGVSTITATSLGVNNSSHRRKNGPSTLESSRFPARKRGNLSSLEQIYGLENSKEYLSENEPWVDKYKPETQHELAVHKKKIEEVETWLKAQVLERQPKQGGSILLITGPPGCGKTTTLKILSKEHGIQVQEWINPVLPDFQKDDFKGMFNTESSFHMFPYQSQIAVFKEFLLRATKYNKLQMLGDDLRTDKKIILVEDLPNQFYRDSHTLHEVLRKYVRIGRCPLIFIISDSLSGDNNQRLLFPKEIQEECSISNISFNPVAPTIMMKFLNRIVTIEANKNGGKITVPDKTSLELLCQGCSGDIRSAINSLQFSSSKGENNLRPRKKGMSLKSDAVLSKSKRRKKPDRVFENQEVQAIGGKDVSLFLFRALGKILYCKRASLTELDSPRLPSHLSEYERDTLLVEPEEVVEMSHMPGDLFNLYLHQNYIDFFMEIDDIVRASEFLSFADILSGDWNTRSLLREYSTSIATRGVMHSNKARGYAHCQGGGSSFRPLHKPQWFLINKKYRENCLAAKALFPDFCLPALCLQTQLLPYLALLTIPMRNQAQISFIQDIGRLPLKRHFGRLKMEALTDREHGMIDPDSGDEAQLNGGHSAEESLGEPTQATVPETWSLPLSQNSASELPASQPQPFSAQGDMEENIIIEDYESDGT
inactive: alvocidib -0.24 | Tubastatin A -0.041 | defactinib 0.111 | [2] 0.154 | encorafenib 0.094 | [3] 0.026 | alisertib 0.029 | gefitinib 0.022

RALGAPB isoform 3 (UniProt Q86X10)
inactive: alvocidib 0.161 | [2] 0.064 | encorafenib 0.073 | [3] 0.107

RAD54L2 (UniProt Q9Y4B4)
inactive: alvocidib 0.007 | [1] -0.065 | defactinib -0.013 | [2] 0.093 | encorafenib 0.102 | [3] 0.153 | alisertib 0.141 | [4] -0.088 | gefitinib 0.045

RYR1 (UniProt P21817)
inactive: alvocidib 0.015 | Tubastatin A 0.097 | [1] 0.064 | [2] 0.16 | encorafenib -0.024 | [3] -0.087 | [4] 0.02

RBBP7 (UniProt Q16576)
Chain of UniProt Q16576 (Q16576 whole entry, looked up): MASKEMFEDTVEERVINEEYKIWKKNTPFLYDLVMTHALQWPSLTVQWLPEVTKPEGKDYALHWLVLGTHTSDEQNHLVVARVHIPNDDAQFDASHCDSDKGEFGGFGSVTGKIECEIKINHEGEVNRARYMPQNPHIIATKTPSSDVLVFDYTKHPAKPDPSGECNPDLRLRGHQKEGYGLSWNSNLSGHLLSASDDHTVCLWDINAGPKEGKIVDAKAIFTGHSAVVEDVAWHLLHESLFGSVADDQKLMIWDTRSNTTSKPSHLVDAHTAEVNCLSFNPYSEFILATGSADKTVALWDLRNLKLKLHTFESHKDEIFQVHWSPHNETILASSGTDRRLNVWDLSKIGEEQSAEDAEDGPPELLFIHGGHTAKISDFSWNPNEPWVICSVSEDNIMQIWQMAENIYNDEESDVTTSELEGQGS
inactive: Tubastatin A -0.005 | [1] 0.006 | defactinib -0.018 | [2] -0.125 | encorafenib 0.032 | [3] -0.021 | alisertib 0.014 | [4] -0.003 | gefitinib 0.006

RBM45 (UniProt Q8IUH3)
Chain of UniProt Q8IUH3 (Q8IUH3 whole entry, looked up): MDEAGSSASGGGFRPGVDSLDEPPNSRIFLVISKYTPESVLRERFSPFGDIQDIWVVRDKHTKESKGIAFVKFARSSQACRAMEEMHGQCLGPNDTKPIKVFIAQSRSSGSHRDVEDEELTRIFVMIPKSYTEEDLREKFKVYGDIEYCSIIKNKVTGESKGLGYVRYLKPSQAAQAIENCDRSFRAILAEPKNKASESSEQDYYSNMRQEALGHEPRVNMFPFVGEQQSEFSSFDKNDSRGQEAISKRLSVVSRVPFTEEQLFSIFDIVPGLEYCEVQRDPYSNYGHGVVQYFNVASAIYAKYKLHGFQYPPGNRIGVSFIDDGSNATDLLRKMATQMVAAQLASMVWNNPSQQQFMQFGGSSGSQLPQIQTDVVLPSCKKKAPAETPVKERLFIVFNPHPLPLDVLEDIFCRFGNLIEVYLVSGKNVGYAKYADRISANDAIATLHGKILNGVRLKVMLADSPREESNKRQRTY
inactive: alvocidib 0.013 | alisertib -0.136 | [4] 0.055 | gefitinib -0.03

RNF149 (UniProt Q8NC42)
Chain of UniProt Q8NC42 (Q8NC42 whole entry, looked up): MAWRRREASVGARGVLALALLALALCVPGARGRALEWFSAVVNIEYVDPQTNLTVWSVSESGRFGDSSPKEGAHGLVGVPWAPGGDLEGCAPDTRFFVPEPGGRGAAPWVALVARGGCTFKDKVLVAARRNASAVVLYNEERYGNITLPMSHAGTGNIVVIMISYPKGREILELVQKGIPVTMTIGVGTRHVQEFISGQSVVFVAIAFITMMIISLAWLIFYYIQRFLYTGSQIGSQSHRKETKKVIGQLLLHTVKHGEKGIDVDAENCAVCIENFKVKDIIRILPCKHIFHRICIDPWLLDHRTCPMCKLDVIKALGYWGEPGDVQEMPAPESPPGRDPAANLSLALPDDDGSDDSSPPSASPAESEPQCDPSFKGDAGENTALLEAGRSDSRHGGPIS
inactive: alvocidib -0.038 | Tubastatin A -0.047 | [1] 0.02 | defactinib 0.028 | [2] 0.004 | [4] -0.059 | gefitinib -0.075
active: alisertib -0.483

RPS6KA3 (UniProt P51812)
inactive: alvocidib 0.306 | Tubastatin A -0.151 | [2] -0.017 | encorafenib -0.107 | [3] 0.056 | [4] 0.049 | gefitinib -0.025
active: defactinib 0.433

RNF17 (UniProt Q9BXT8)
inactive: alvocidib -0.006 | Tubastatin A 0.079 | [1] 0.096 | [2] -0.183 | encorafenib 0.061 | [3] -0.032 | [4] -0.057

SEC16A isoform 2 (UniProt O15027)
inactive: Tubastatin A 0.023

SEMA4G isoform 2 (UniProt Q9NTN9)
inactive: alvocidib -0.116 | [1] 0.122 | defactinib -0.047 | [2] 0.143 | encorafenib -0.193 | [3] 0.215

RNPC3 (UniProt Q96LT9)
Chain of UniProt Q96LT9 (Q96LT9 whole entry, looked up): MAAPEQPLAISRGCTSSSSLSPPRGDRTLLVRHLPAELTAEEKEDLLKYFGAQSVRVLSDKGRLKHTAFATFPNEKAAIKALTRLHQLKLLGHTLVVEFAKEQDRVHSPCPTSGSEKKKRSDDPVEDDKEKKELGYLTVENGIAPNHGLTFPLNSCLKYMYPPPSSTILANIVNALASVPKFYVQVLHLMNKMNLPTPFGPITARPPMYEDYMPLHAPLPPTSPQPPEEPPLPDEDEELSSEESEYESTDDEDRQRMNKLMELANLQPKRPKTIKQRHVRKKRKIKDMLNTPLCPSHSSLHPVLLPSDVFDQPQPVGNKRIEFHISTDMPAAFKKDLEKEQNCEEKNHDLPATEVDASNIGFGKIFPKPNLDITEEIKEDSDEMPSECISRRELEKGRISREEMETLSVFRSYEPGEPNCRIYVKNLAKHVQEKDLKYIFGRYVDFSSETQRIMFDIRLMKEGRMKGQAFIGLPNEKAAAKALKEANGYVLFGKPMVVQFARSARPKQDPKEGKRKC
inactive: alvocidib 0.012 | Tubastatin A -0.099 | [1] -0.047 | [2] 0.082 | alisertib 0.118 | [4] 0.056 | gefitinib -0.08

RAP1B (UniProt F5GZG1)
inactive: alvocidib -0.118 | [1] 0.01 | defactinib -0.05 | [2] -0.104 | encorafenib 0.056 | [3] 0.124 | alisertib 0.059 | [4] 0.002 | gefitinib 0.071

RBBP7 (UniProt C9J7L0)
inactive: alisertib 0.089 | gefitinib -0.058

RUFY2 isoform 1 (UniProt Q8WXA3)
inactive: alvocidib 0.01 | Tubastatin A 0.074 | defactinib 0.066 | encorafenib 0.13 | [3] -0.031 | alisertib 0.003 | gefitinib 0.053

RAD54L (UniProt Q92698)
Chain of UniProt Q92698 (Q92698 whole entry, looked up): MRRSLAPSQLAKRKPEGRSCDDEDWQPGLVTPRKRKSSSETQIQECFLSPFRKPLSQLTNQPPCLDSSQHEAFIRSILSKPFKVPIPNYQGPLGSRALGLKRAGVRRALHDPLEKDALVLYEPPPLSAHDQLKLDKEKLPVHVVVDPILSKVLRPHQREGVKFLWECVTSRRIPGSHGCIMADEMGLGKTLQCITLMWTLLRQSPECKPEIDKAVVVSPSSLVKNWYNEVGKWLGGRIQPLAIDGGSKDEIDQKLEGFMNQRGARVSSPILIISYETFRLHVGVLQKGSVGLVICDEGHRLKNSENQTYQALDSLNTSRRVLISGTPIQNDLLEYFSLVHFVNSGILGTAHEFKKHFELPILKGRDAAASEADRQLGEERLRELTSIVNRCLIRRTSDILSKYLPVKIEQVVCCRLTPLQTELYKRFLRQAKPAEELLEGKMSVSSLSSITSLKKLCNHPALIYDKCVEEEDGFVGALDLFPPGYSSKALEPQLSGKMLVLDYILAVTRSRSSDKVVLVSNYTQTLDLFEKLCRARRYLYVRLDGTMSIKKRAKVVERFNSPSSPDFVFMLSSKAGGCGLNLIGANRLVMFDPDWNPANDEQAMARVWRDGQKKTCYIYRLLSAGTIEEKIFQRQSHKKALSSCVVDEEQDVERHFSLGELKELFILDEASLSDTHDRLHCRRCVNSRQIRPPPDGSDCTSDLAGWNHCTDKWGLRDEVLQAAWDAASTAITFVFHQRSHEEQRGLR
inactive: alvocidib -0.673 | Tubastatin A 0 | [1] 0.013 | [2] -0.132 | alisertib -0.022 | [4] -0.041 | gefitinib 0

RAB5IF isoform 5 (UniProt Q9BUV8)
Chain of UniProt Q9BUV8 (Q9BUV8 whole entry, looked up): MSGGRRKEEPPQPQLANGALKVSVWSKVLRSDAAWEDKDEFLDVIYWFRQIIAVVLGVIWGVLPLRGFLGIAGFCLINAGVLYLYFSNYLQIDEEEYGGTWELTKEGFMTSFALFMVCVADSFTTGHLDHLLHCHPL
inactive: alvocidib 0.249 | [1] 0 | defactinib -0.032 | [2] -0.011 | encorafenib 0.04 | [3] -0.125 | alisertib 0.15 | [4] -0.011 | gefitinib 0.131

RNASEH2B, A0A1B0GUE7
inactive: alisertib 0.04 | [4] 0.039 | gefitinib -0.028

ROBO2 isoform 3 (UniProt Q9HCK4)
inactive: Tubastatin A -0.009 | [1] 0.03 | [4] 0.009

SEC16A isoform 3 (UniProt O15027)
inactive: Tubastatin A -0.008 | [2] 0.023

QSER1, A0A3B3IRW6
inactive: Tubastatin A -0.122 | [1] 0.014 | defactinib 0.019 | [2] -0.035 | encorafenib 0.059 | [3] 0.183 | alisertib 0.025 | [4] -0.004 | gefitinib -0.021
